# Reference: article PMC12136788
# Positions count from the first letter of the chain named. The full ranking holds about 5,800 sequences; the median of “enrichment r” is about 0.68, and the highest 2% start at about 11. What follows is part of a selection rich in the highest values, with near analogues and random picks from the rest.
# T1: UNK ZnF1-6 (called full-length) (human, UniProt Q9C0B0 30-357)
# T1 sequence: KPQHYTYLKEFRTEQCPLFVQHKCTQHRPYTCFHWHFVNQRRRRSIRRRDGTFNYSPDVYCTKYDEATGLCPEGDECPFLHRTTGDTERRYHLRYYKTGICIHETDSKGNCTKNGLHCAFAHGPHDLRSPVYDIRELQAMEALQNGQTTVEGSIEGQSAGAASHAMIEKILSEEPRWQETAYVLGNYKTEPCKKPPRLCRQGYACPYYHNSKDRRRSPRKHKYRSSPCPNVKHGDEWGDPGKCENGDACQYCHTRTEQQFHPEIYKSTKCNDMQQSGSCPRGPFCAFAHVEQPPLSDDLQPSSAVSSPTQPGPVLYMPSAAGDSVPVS
# B1: chr7:137879121:137879144:-|3pUTR|ENSG00000182158|msi1_unk|FALSE|overlapping (ssRNA)
# RNA: GGGAGUUCUACAGUCCGACGAUCUAAUCCCCAACCUACUUUUAGUUUUUUUGUUUUUUUUUUAUGGUUAAAAGUAACUUUUGUAGUUUAAAAAAAUCUUUCCUCUUUCAUAUAAAUAAGAAGUGGAAAUUGCCUUUUUAUUGUCAACAGAGGAUUGAGCAUCA
# B2: chr19:35623609:35623710:+|3pUTR|ENSG00000249115|unk|FALSE|unique (ssRNA)
# RNA: GGGAGUUCUACAGUCCGACGAUCGCCUUCUAGUUUGUAUAGUUUCUUUUUUUACAUGUAAAUCAGCCAUUUGGAAUUUAUCCUAGCACAUGGAUCCAAUUUUGUCUUAUUUUACAUAUAUCCUAGUAGCACUUACUGAAAUUCCAACAGAGGAUUGAGCAUCA
# B3: ENSG00000186472:stop:overlap|stop_codon|ENSG00000186472|stop_codon|NA|stop_codon (ssRNA)
# RNA: GGGAGUUCUACAGUCCGACGAUCUUUCUUGUAAAUGGAAAUUUUAUCAUGUGUAUAGAUUCUGUAGCAUGCUUUUCUUUAUUUAGUUUUACUUUAUUCCUUUAUUGUUCUGUUUCUUGAUUGUUUGCUUGAUUUGUUUGGUGUCAACAGAGGAUUGAGCAUCA
# B4: chr7:107202531:107202632:-|3pUTR|ENSG00000164597|msi1|FALSE|unique (ssRNA)
# RNA: GGGAGUUCUACAGUCCGACGAUCUAUUCUGAGAACUCAUAAAUAAAAUUCAGCCAAGAUUAAUCAAUCAAUCAAUCAAUCAGUAGACGUCAGAGAUAAGCAACUUUUUUUUCCAUUUAUUUGAAAUAAUAUACAAGAAUAUAGCAACAGAGGAUUGAGCAUCA
# B5: chr7:137879121:137879144:-|3pUTR|ENSG00000182158|msi1_unk|total|mutant (ssRNA)
# RNA: B1 RNA with U42C, A43C, U83C, A84C
# B6: chr10:73917138:73917420:+|3pUTR|ENSG00000122861|msi1|FALSE|unique (ssRNA)
# RNA: GGGAGUUCUACAGUCCGACGAUCGGAAUGUAUUAUUCUGCAGCAUGACCUGUGACCAGCACUGUCUCAGUUUCACUUUCACAUAGAUGUCCCUUUCUUGGCCAGUUAUCCCUUCCUUUUAGCCUAGUUCAUCCAAUCCUCACUCAACAGAGGAUUGAGCAUCA
# B7: ENSG00000198589:be:win_3201|CDS|ENSG00000198589|bound_else_gene|NA|bound_elsewhere_windowed (ssRNA)
# RNA: GGGAGUUCUACAGUCCGACGAUCAACUGGCAAAGAUUCAAUGACUGUCAGUGAAGUAACUGCUUCUAUAAGUUCUCCUUCAGAAGAGGAUGCCUCAGAGAUGCCAGAAUUCUUGGAUAAAUCUAUAGUAGAGGAAGAGGAAGACAACAGAGGAUUGAGCAUCA
# B8: chr11:85958428:85958534:-|3pUTR|ENSG00000073921|unk|FALSE|unique (ssRNA)
# RNA: GGGAGUUCUACAGUCCGACGAUCAGAAACAAUAACUGAAAUUAACUUUUCUUUUUUUAAAAAAAAUUAUAUUCAGUUUGCAGUAGACAUUCCUUAAGUAUUUGUAUUUAUUUAUGAUUAUCAAUUUUACAUAACAUUAAUAUUCAACAGAGGAUUGAGCAUCA
# B9: chr11:43342853:43342954:+|3pUTR|ENSG00000166181|msi1|FALSE|unique (ssRNA)
# RNA: GGGAGUUCUACAGUCCGACGAUCCUAGUUCUGCUGAUAAAGAUCAUCAGUUUUGAAAGGUUACUGAUUUUCCUCUUCCCUCUUAGUUUUUUACCCAAUAUAUGGAGAAGAGUAAUGGUCAAUCUUAACAUUUUGUUUUAAUUGCAACAGAGGAUUGAGCAUCA
# B10: chr8:11323570:11323671:+|3pUTR|ENSG00000104643|unk|FALSE|unique (ssRNA)
# RNA: GGGAGUUCUACAGUCCGACGAUCGAGCAUACAUAUACAAUGUGUUUCAAAUGCUGCUUGUAAAAUUAAACCAUCAUCUAGAAUAGAGUUAAUUUAUUAUAAUCAAGCUACAAAUAGGUUUUCUUAAACCAGAGAUGCACUGCCCAACAGAGGAUUGAGCAUCA
# B11: chr3:44647099:44647200:+|3pUTR|ENSG00000186448|msi1|FALSE|unique (ssRNA)
# RNA: GGGAGUUCUACAGUCCGACGAUCAUUUGUAUGUAAACUACAUAAAGAACUUUCCAAAUUUAACAGUAAUAAGUAAAUACAAUUAGAAAAUAAGCAAAAGACAGACAUUUCACUGAAGUAUAGAUAGCAAAUAAGCAAAUGAAACAACAGAGGAUUGAGCAUCA
# B12: chr2:224511460:224511569:-|CDS|ENSG00000036257|unk|FALSE|bound_elsewhere (ssRNA)
# RNA: GGGAGUUCUACAGUCCGACGAUCGAAAGCCAGAAAUUUUUAGCAGAAAAUAGUGCUUCAGUAUAUAUAAAGAAAGUAGAAGCUAGAAUUAAUGAAGAAAUAGAACGAGUGAUGCACUGCCUUGACAAAUCAACGGAAGAACCACAACAGAGGAUUGAGCAUCA
# B13: chr17:44352837:44352938:+|3pUTR|ENSG00000030582|unk|total|mutant (ssRNA)
# RNA: GGGAGUUCUACAGUCCGACGAUCCUGAAGACUCUGCAGCCCUCGGGACCCCACUCGGAGGGUGCCCUCUGCUCAGGCCUCCCCCGCACCUCCCCCUAACCAAAUUCUCCCUGGACCCCAUUCUGAGCUCCCCAUCACCAUGGGCAACAGAGGAUUGAGCAUCA
# B14: ENSG00000107863:be:win_1351|CDS|ENSG00000107863|bound_else_gene|NA|bound_elsewhere_windowed (ssRNA)
# RNA: GGGAGUUCUACAGUCCGACGAUCGUCCAGAUACGGCAACGCAGUGUGUCCCAAGAAAGACUGGAAGAUUCUGUGCUAAUGAAGUAUUGUCCAAGAAGUGCAUCUCAAGGAGCACUGACGUCUCCAUCUGUUAGUUUUAGUAAUCAACAGAGGAUUGAGCAUCA
# Target: T1, UNK ZnF1-6 (called full-length)
# Test: nsRBNS (natural sequence RNA bind-n-seq); RBNS binding buffer (assumed for nsRBNS): 25 mM Tris pH 7.5, 150 mM KCl, 3 mM MgCl2, 0.01% Triton X-100, 500 ug/ml BSA, 20 U/ml SUPERase-In, 4 C; UNK is unkempt and MSI1 is Musashi-1; names of the RNAs are library labels; protein concentration not given here; high values mean tight binding
row,Binder,binding signal
1,B1,14.9 enrichment R
2,B2,14.9 enrichment R
3,B3,0.541 enrichment R
4,B4,2.67 enrichment R
5,B5,0.762 enrichment R
6,B6,1.54 enrichment R
7,B7,0.614 enrichment R
8,B8,2.18 enrichment R
9,B9,3.5 enrichment R
10,B10,2.54 enrichment R
11,B11,162 enrichment R
12,B12,16.7 enrichment R
13,B13,0.732 enrichment R
14,B14,4.38 enrichment R
